Only a selection was taken, and hits are over-represented in it overall.
ST2 IL33 inh: IL1RL1 inhibition. Q01638. AlphaLISA ST2-Fc/biotin-IL-33 interaction, 1 h. inhibition, % for hits at 17 µM. 2.3% of 78,000 active. AID 1259354; in the data active = inhibition above about 30%
Target sequence (Q01638 whole entry, looked up): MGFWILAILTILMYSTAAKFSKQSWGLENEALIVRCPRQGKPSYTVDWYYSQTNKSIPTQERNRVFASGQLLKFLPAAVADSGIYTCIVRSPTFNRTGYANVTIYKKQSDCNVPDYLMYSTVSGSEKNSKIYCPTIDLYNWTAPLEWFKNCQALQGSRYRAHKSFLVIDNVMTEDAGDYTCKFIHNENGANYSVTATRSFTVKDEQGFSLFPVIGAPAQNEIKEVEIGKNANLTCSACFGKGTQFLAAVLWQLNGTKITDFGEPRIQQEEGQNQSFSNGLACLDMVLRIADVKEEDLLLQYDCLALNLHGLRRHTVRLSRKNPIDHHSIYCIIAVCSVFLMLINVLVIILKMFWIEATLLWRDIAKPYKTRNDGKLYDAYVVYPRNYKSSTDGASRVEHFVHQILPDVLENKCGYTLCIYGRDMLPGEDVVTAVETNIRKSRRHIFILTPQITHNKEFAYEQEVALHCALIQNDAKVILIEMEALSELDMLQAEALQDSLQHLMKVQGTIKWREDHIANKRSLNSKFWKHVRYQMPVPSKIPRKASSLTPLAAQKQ
* marks the source's active call; other numbers are inactive results; ! = repeats disagree.

Results for CCCCN(C)c1nc(-c2ccc([N+](=O)[O-])cc2)nc2ccccc12 ?
ST2 IL33 inh: 39.0%*

How did Cc1ccc(C(=O)Nc2ccccc2C)cc1 do in these assays?
ST2 IL33 inh: inactive

How did CCc1ccc(C2CC(c3ccccc3Cl)Nc3nc(N)nn32)cc1 (stereo unspecified) do in these assays?
ST2 IL33 inh: inactive

Results for Clc1ccccc1-c1nc(-c2ccccc2)no1 ?
ST2 IL33 inh: inactive

Results for CN(CC(=O)Nc1ccccn1)S(=O)(=O)c1ccc2c(c1)CCC(=O)N2 ?
ST2 IL33 inh: inactive

What do the screens show for `CCCc1cc(NCCCCO)n2c(nc3ccccc32)c1C#N`?
ST2 IL33 inh: inactive

Results for O=C1/C(=C/c2ccccc2[N+](=O)[O-])Sc2ccccc21 ?
ST2 IL33 inh: 31.0%*

Results for Cn1c(=O)oc2cc(S(=O)(=O)Nc3cccc(F)c3)ccc21 ?
ST2 IL33 inh: inactive

How did N=c1c2c(-c3ccccc3)c(-c3ccccc3)n(Cc3ccco3)c2ncn1Cc1ccco1 do in these assays?
ST2 IL33 inh: 31.0%*

Results for COc1ccc(-c2c3c(=O)n(C)c(=O)n(C)c3cn2Cc2ccccc2)cc1 ?
ST2 IL33 inh: inactive

What do the screens show for `COc1cc(CN2CCC(C)CC2)c([N+](=O)[O-])cc1OC`?
ST2 IL33 inh: inactive

What do the screens show for `O=C1S/C(=C/c2cccc(Cl)c2)C(=O)N1CN1CCCCC1`?
ST2 IL33 inh: inactive

Results for CCc1ccccc1NC(=O)CN(c1ccc(Br)cc1)S(C)(=O)=O ?
ST2 IL33 inh: inactive

What do the screens show for `CCOc1ccccc1N(CC(=O)NCc1ccccc1OC)S(=O)(=O)c1ccc(C)cc1`?
ST2 IL33 inh: inactive

What do the screens show for `O=C(c1ccc2c(c1)C1C=CCC1C(c1ccc([N+](=O)[O-])cc1)N2)N1CCCC1` (stereo unspecified)?
ST2 IL33 inh: 40.0%*

How did O=S(=O)(Cc1ccccc1)c1ccc(Cl)cc1 do in these assays?
ST2 IL33 inh: inactive

How did Oc1oc(-c2ccc(Cl)cc2)nc1C=Nc1ccc(Br)cc1 do in these assays?
ST2 IL33 inh: inactive

How did CCOc1ccc(NC(=O)c2ccccc2F)cc1 do in these assays?
ST2 IL33 inh: inactive

What do the screens show for `CN(CCc1cnn(C)c1)c1nc2nonc2nc1N1CCOCC1`?
ST2 IL33 inh: inactive

How did CNC(=O)[C@@H]1C[C@H](N)CN1C(=O)Cn1c(C2CC2)nc2ccccc21 do in these assays?
ST2 IL33 inh: inactive

Results for CN1C[C@@H](NC(=O)c2ccc3c(c2)OCO3)C[C@H]1c1nc(-c2cccnc2)no1 ?
ST2 IL33 inh: inactive

What do the screens show for `COc1ccc(C2SCC(=O)N2c2ccccc2)cc1` (stereo unspecified)?
ST2 IL33 inh: inactive

What do the screens show for `Cc1ccc(C2C(C#N)=C(N)Oc3c2sc2ccccc32)o1` (stereo unspecified)?
ST2 IL33 inh: 39.0%*

What do the screens show for `COc1ccccc1/C=C/C1=NC(=C\C(Cl)=C\c2ccccc2)/C(=O)O1`?
ST2 IL33 inh: inactive

What do the screens show for `CCSC1=N/C(=C\c2ccc(C)s2)C(=O)S1`?
ST2 IL33 inh: 57.0%*

What do the screens show for `Cc1c(N=Cc2ccc(Cl)o2)c(=O)n(-c2ccccc2)n1C`?
ST2 IL33 inh: inactive

How did O=C(Nc1ccccc1F)c1ccc2nc(-c3ccco3)c(-c3ccco3)nc2c1 do in these assays?
ST2 IL33 inh: inactive

What do the screens show for `COc1cc(C(=O)N2CCN(c3ccccc3F)CC2)c([N+](=O)[O-])cc1OC`?
ST2 IL33 inh: inactive

How did CCC(=O)N1CCc2cc(Br)cc(S(=O)(=O)CCC(=O)N(CC)CC)c21 do in these assays?
ST2 IL33 inh: inactive

How did O=S(=O)(c1cccc2cccc(Cl)c12)N1CCOC(C(F)(F)F)C1 (stereo unspecified) do in these assays?
ST2 IL33 inh: inactive

What do the screens show for `Cn1ccnc1SCC(=O)Nc1ccc(Cl)cc1`?
ST2 IL33 inh: inactive

Results for O=C(N[C@H]1CCN2C(=O)c3ccccc3NC(=O)[C@H]12)C1CCCC1 ?
ST2 IL33 inh: inactive

What do the screens show for `COc1cccc2sc(=NC(=O)c3nc4ccccc4s3)n(C)c12`?
ST2 IL33 inh: inactive

How did CC(=O)N(CN1C(=O)c2ccccc2C1=O)c1ccc(F)cc1 do in these assays?
ST2 IL33 inh: inactive

Results for Cc1nn(-c2ccccc2)c2c1C(c1cccc([N+](=O)[O-])c1)C(C#N)=C(N)O2 (stereo unspecified) ?
ST2 IL33 inh: inactive

How did CCOC(=O)c1c(NC(=O)CN2C(=O)c3ccccc3C2=O)sc2c1CCN(CC)C2 do in these assays?
ST2 IL33 inh: inactive

How did CCN(CC)CC#CCN1CC(c2ccccc2)CC1=O (stereo unspecified) do in these assays?
ST2 IL33 inh: inactive

Results for COc1ccc(-c2nccn2CCc2nc(C)c(C)s2)cc1O ?
ST2 IL33 inh: inactive

Results for Cc1c(C)n2c3c(cccc13)CCC2 ?
ST2 IL33 inh: 52.0%*

What do the screens show for `COc1ccc(OCc2nc(C#N)c(N3CCCC3)o2)cc1`?
ST2 IL33 inh: 49.0%*

Results for O=S(=O)(c1ccccc1)c1nc(-c2ccccc2F)oc1N1CCCCC1 ?
ST2 IL33 inh: 32.0%*

What do the screens show for `O=C(c1ccc(Br)cc1)N1CCC(Cc2ccccc2)CC1`?
ST2 IL33 inh: inactive

How did CC1=NN(c2ccccc2)C(=O)/C1=C/c1ccc(O)c(Cl)c1 do in these assays?
ST2 IL33 inh: inactive

How did Cc1ccc(S(=O)(=O)N2CCSC2c2ccccc2Cl)c(C)c1 (stereo unspecified) do in these assays?
ST2 IL33 inh: inactive

How did NC(=O)CSc1ncc(-c2ccc(Cl)cc2)[nH]1 do in these assays?
ST2 IL33 inh: inactive

How did Cc1cccc(Nc2nc(C)[nH]c2[N+](=O)[O-])c1 do in these assays?
ST2 IL33 inh: inactive

What do the screens show for `COc1ccc(CNC(=O)c2cc(-c3ccc4c(c3)OCO4)on2)cc1`?
ST2 IL33 inh: inactive

Results for COc1cc2c(cc1CN(C)Cc1noc(C)n1)OCCCO2 ?
ST2 IL33 inh: inactive

What do the screens show for `COc1ccccc1N=C1C(=O)Nc2ccccc21`?
ST2 IL33 inh: inactive

Results for Cn1c(=O)c2c(nc(NCCO)n2Cc2ccccc2F)n(C)c1=O ?
ST2 IL33 inh: inactive

How did CCn1c(C2CCN(S(=O)(=O)N3CCCC3)CC2)n[nH]c1=O do in these assays?
ST2 IL33 inh: inactive

How did CCOc1ccccc1C1C(C(=O)OCCSCC)=C(C)NC2=C1C(=O)CC(C)(C)C2 (stereo unspecified) do in these assays?
ST2 IL33 inh: inactive

Results for COc1ccc(CC(=O)N2CC3(C)CC2CC(C)(C)C3)cc1OC (stereo unspecified) ?
ST2 IL33 inh: inactive

What do the screens show for `O=C(NCc1ccccc1)C(Cc1ccccc1)N1C(=O)c2ccccc2C1=O` (stereo unspecified)?
ST2 IL33 inh: inactive

How did Cc1noc(C)c1CN(C)Cc1nc[nH]c1C do in these assays?
ST2 IL33 inh: inactive

How did CC(C)c1ccc(N2C(=O)C3C4C=CC(C4)C3C2=O)cc1 (stereo unspecified) do in these assays?
ST2 IL33 inh: inactive

Results for CCc1cccc(NS(=O)(=O)c2cccc3cccnc23)c1 ?
ST2 IL33 inh: inactive

Results for Cc1cccc(OCC(O)Cn2cnc3ccccc32)c1 (stereo unspecified) ?
ST2 IL33 inh: inactive

Assay outcomes deposited in PubChem by Paczesny and Yang Labs, IUPUI and University of Michigan.
